MARV entry inh: qHTS for Inhibitors of binding or entry into cells for Marburg Virus. Potency, µM (series often up to 49.2 µM), inactives show at the highest dose activity change, negative = inhibition, actives largely listed as inhibitors. Marburg virus pseudotype entry/binding inhibition, cell-based. hit rate 6.5% among 18,000
LASV entry inh: qHTS for Inhibitors of binding or entry into cells for Lassa Virus. Lassa virus pseudotyped entry inhibition, cell-based qHTS. Potency, µM (titrated, usually from 49.2 µM), for the others: at the highest dose activity change, negative = inhibition, most hits filed as inhibitors. hit rate 4.1% among 18,000
The depositor's hits bear a star; ? = inconclusive; . = no result shown; ! = not active in a repeat; [ ] = remark or other dose. This is a sample that favours compounds with a hit; in the whole collection about 8% have one here. Calls follow the shape of the full dose curve; tested in HEK293 cells. % is scaled to controls: 0 for no effect and ±100 for the full control effect; potency is read from the fitted curve at half-maximal effect.

SMILES	MARV entry inh	LASV entry inh
C=C1CC[C@@]2(O)[C@H]3Cc4ccc(O)c5c4[C@@]2(CCN3CC2CC2)[C@H]1O5	-12.4%	-14.3%
CN1CCCN([C@@H](c2ccccc2)c2ccc(Cl)cc2)CC1	11.2µM*	-11.4%[17.8 µM]
C=C(C#CCCO)CCN1C=C(C(=O)OCC)C(c2ccccc2)NC1=O (stereo not given)	1.9%[8.59 µM]	59.0%[8.59 µM]
CCOC(=O)C1=CN(CCNC(=O)OC(C)(C)C)C(=O)NC1c1ccccc1 (stereo not given)	20.7%[8.59 µM]	-15.2%[8.59 µM]
CCc1cn([C@H]2C[C@H](O)[C@@H](CO)O2)c(=O)[nH]c1=O	-8.9%	4.8%
CC#CCN1c2ccccc2[C@]23CCC(=O)N(Cc4cccc(C(F)(F)F)c4)C2=NC(C(=O)OC)=C(C(=O)OC)[C@H]13	18.5%[8.59 µM]	-6.8%[8.59 µM]
C[C@H]1[C@H]2CC[C@H]3C4CC=C5C[C@@H](N(C)C)CC[C@]5(C)C4CC[C@]23CN1C (stereo not given in full)	11.2µM*	-26.1%
O=C1CCCC=C1C(O)COCc1ccccc1 (stereo not given)	3.2%[8.59 µM]	-25.5%[8.59 µM]
COc1cc(Nc2nccc(Nc3ccc4c(C)[nH]nc4c3)n2)cc(OC)c1OC	9.96µM*	?
CC(=O)OC[C@H]1O[C@H](CC=NO[C@@H](C)c2cn([C@H](CO)Cc3ccccc3)nn2)C=C[C@@H]1OC(C)=O	34.1%[8.59 µM]	.
CCC(C)c1cc([N+](=O)[O-])cc([N+](=O)[O-])c1OC(C)=O (stereo not given)	-4.6%	-8.0%
C/C1=C2N=C(/C=C3N=C(/C(C)=C4\[N-][C@@](C)([C@@H]5N=C1[C@](C)(CCC(=O)NCC(C)OP(=O)(O)O[C@H]1[C@@H](O)[C@@H](n6cnc7cc(C)c(C)cc76)O[C@@H]1CO)[C@H]5CC(N)=O)[C@@](C)(CC(N)=O)[C@@H]4CCC(N)=O)[C@@](C)(CC(N)=O)[C@@H]\3CCC(N)=O)C(C)(C)[C@@H]/2CCC(N)=O.CC(=O)O.[Co] (stereo not given in full)	2.82µM*	3.16µM*
C=CS(=O)(=O)O	22.4µM*	-13.8%
O=C1CCc2ccc(OCCCCN3CCN(c4cccc(Cl)c4Cl)CC3)cc2N1	1.8%	?
C=CCOC(=O)C(C(C)=O)[C@@H](NC(=O)OC)c1ccc(Cl)cc1 (stereo not given in full)	-10.3%[8.59 µM]	-4.1%[8.59 µM]
CC(C)C(=O)N[C@H]1CCCN1C(=O)C=Cc1ccccc1	-22.4%[8.59 µM]	13.0%[8.59 µM]
COC1=C2C[C@@H](C)C[C@H](OC)[C@H](O)[C@@H](C)/C=C(\C)[C@H](OC(N)=O)[C@@H](OC)/C=C\C=C(/C)C(=O)NC(=CC1=O)C2=O	15.8µM*	17.8µM*
COc1ccc(CN2CCN(C(c3ccc(F)cc3)c3ccc(F)cc3)CC2)c(OC)c1OC	10µM*	22.4µM*
COc1ccc(O[C@@H]2[C@H](O)CO[C@@H]2C=CC#Cc2ccccc2)cc1	7.5%[8.59 µM]	-28.4%[8.59 µM]
CC(=O)O[C@H]1[C@H]2O[C@]23[C@@H]2CC[C@@H]4C[C@@H](O)CC[C@]4(C)[C@H]2CC[C@]3(C)[C@H]1c1ccc(=O)oc1	0.0891µM*	0.199µM*
O[C@@H]1C[C@H](c2ccccc2)N(CC2CCCCC2)C[C@@H]1n1cc(C2CC2)nn1	-27.3%	-21.2%
COC(=O)[C@H]1O[C@@H](c2c(OC)c(OC)c(C)c(OC)c2OC)[C@H](C)[C@@H](O)[C@@H]1C	6.2%[8.59 µM]	1.7%[8.59 µM]
COC(=O)C(C(C)=O)[C@@H](NC(=O)OC(C)(C)C)c1ccccc1 (stereo not given in full)	-7.0%[8.59 µM]	-19.7%[8.59 µM]
O=S1(=O)C=CCN1	22.6%	11.6%
CN1CCN(CCCN2c3ccccc3Sc3ccc(S(=O)(=O)N(C)C)cc32)CC1	?	-12.9%[17.8 µM]
SMILES	MARV entry inh	LASV entry inh
CC12CC3CC(C)(C1)CC(N)(C3)C2	-11.2%	35.5µM*!
Nc1nonc1-c1nc2cnccc2n1C1CCCCC1	?	41.7%
CCCCCCN1C[C@H](O)[C@@H](n2cc(C3CC3)nn2)C[C@H]1c1ccc(C)cc1	?	-5.6%
CC(C)[C@H](NC(=O)OCc1ccccc1)C(=O)N[C@H](C=O)Cc1ccccc1	?	-5.2%
COC(=O)N[C@H](C(C(=O)OC)=C(C)NCc1ccccc1)c1cccs1	8.1%[8.59 µM]	.
CCCNC(=O)OC[C@H]1O[C@H](CCON=Cc2ccc(C(=O)N3[C@H](C(=O)OC)CC[C@H](C)[C@@H]3c3ccc(C)cc3)cc2)C=C[C@H]1Oc1ccc(OC)cc1	-28.4%[8.59 µM]	.
O=C1NC(=O)C(N2CCc3ccccc32)=C1c1ccc(Cl)cc1	?	-18.4%
COC(=O)[C@]12C[C@@H]3CCN(C(=O)N[C@@H]1c1ccccc1)[C@@]32C	75.7%[8.59 µM]	.
COC(=O)[C@@]1(C)CCC[C@@]2(C)c3ccc(O)c(C(C)C)c3CCC21 (stereo not given in full)	12.6µM*	11.2µM*
CCOC(=O)CN1C(=O)[C@]2(O[C@H](COc3ccccc3)CC3=CCCC32)c2c(Br)cccc21 (stereo not given in full)	5.4%[8.59 µM]	.
COC(=O)C(O)C(O)(CCC(C)C)C(=O)OC1C(OC)=CC23CCCN2CCc2cc4c(cc2C13)OCO4 (stereo not given)	0.004µM*	0.126µM*
O=C(c1ccc(Cn2cnnn2)cc1)N1CCOc2ccc(C(O)C3CCCCC3)cc2C1 (stereo not given)	-25.4%	?
COc1ccc2c(c1)CO[C@H]([C@H](O)CO)[C@H]2C=Cc1ccccc1	-5.6%[8.59 µM]	.
CN(C)CCCN1c2ccccc2Sc2ccc(Cl)cc21	15.8µM*	?
CCCCCCCC/C=C\CCCCCCCC(=O)N[C@H](CO)Cc1ccc(O)cc1	?	14.1µM*
C[n+]1cc2c3c(ccc2c2ccc4cc5c(cc4c21)OCO5)OCO3	6.31µM*	20µM*
C[C@@H](O)[C@H]1C(=O)N2C(C(=O)[O-])=C(SC3Cn4cnc[n+]4C3)[C@H](C)[C@H]12 (stereo not given in full)	6.4%	-10.3%
Cc1cccc(CN2CCN([C@@H]3C[S+](=O)([O-])N[C@@H]3COCc3ccccc3)CC2)c1	-18.3%	-9.7%
CC1(C)O[C@H]2O[C@H]([C@H](O)CON=C3[C@H]4CCn5c(=O)n(-c6ccccc6)c(=O)n5[C@@H]4[C@H](O)[C@@H]4O[C@H]34)[C@H](O)[C@@H]2O1	38.7%[8.59 µM]	20.2%[8.59 µM]
COc1ccc(CN2CCC3(CCC(CNC(=O)C4CCCO4)O3)CC2)c(C)c1C (stereo not given)	1.26µM*	-10.3%
Cc1nnc2n1-c1sc(CCC(=O)N3CCOCC3)cc1C(c1ccccc1Cl)=NC2	10.7%	-16.4%
C[C@@H]1CN(CCCn2c3ccccc3c3ccccc32)C[C@H](C)N1	7.94µM*	17.8µM*
